48 compounds from PubChem BioAssay AID1851 (National Center for Advancing Translational Sciences (NCATS), 2009) can be followed below.

SMILES strings stand for the structures. Among all 16,000 compounds or so, about 4,000 (25%) were called active. Not shown: some 26% with an inconclusive outcome. These entries were drawn from the full list. A number with no mark means an inactive call. Calls follow the shape of the dose curve; as a rule, active = well fitted curve in the direction sought with a large enough effect; inconclusive = small, poorly fitted or top-dose-only effect, or effect the other way; inactive = no such curve, though single readings can be large or run the other way.
% is scaled to controls: 0 for no effect and ±100 for the full control effect.

Cytochrome P450 2C9 (Homo sapiens), sequence (P11712 whole entry, looked up): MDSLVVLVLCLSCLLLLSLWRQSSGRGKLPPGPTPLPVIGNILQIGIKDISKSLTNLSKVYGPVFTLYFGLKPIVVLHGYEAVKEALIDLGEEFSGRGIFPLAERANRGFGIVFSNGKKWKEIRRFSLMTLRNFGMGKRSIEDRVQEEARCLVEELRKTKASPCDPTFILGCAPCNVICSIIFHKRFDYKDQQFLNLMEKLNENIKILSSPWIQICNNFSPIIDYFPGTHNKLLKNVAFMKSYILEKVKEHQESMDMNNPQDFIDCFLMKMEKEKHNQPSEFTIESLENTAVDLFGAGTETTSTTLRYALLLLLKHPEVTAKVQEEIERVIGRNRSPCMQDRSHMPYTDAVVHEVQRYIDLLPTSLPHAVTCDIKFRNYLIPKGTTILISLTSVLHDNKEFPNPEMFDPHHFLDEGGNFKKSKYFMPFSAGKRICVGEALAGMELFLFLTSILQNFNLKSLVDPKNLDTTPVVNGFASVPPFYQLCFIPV

This assay addresses Cytochrome P450 2C9 (Homo sapiens) (UniProt P11712). In words: Cytochrome panel assay with activity outcomes. Particulars: recombinant CYP, pro-luciferin dealkylation, luminescence, p450-cyp2c9; series mostly up to 57.1 µM; activity, negative = inhibition: at the top concentration.
Consider `CCOc1cc(NC(=S)Nc2ccccc2)c(OCC)cc1NC(=O)c1ccc(OC)cc1`, for which the half-maximal activity concentration (AC50) (as a rule, the concentration giving half of the maximal activity seen) is 1.78 µM (active).
Consider `CNc1ncncc1-c1ccc(C(=O)N(C)C)cc1`, for which the activity, negative = inhibition was -6.73% [at 2.29 µM].
Turning to `CCOc1cccc(NC(=O)CSc2nc(C)c3c(c2C#N)CCCC3)c1`, the “activity, negative = inhibition” value is -7.91%.
In the case of `Cc1ccc(NC(=O)CN2CCC(NC(=O)Cc3ccccc3)CC2)cc1C`, the AC50 was 15.8 µM (active).
As for `Clc1ccc(COc2ccccn2)cc1Cl`, the “activity, negative = inhibition” value is -2.18%.
Consider `Cc1cccc(N2CC(O)=C(c3nc4ccccc4n3C)C2=N)c1`, for which the “activity, negative = inhibition” value was -8.08%.
Turning to `O=C(N[C@@H](c1ccccc1)[C@@H]1C[C@H]1C(=O)O)OCc1ccccc1`, the “activity, negative = inhibition” value is -6.48%.
On to `CC(=O)Nc1sc2c(c1C(N)=O)CCCC2`, for which the “activity, negative = inhibition” value was -29.9%.
Take `Cc1ccccc1[C@@H](OCCN(C)C)c1ccccc1`: the “activity, negative = inhibition” value is -17.5%.
For the compound `CO[C@@H]1/C=C\CC(=O)N[C@@H](C)C(=O)OC[C@@H](OC)[C@H](C)/C=C\CC(=O)OC[C@H]1C`, the activity, negative = inhibition is 9.15% [at 11.4 µM].
Regarding `Oc1ccc(Cl)cc1Cc1cc(Cl)cc(Cc2cc(Cl)ccc2O)c1O`, the AC50 was 2.51 µM (active).
Regarding `Cc1ccc(NC(=S)N2CCN(C3CCCCC3)CC2)cc1`, the “activity, negative = inhibition” value was 4.46%.
`O=c1cc(-c2ccccc2)oc2cc(O)c(O)c(O)c12`: the “activity, negative = inhibition” value was 3.94%.
As for `O=S(=O)(Nc1ccc(Cc2ccncc2)cc1)c1cccs1`, the AC50 was 0.02 µM (active).
As to `CC(C)OCCCNC(=O)C1CC(=O)N(C2CCCCCCC2)C1` (stereo not drawn), the “activity, negative = inhibition” value is -16.8%.
Consider `O=C(NNS(=O)(=O)c1ccc(Cl)cc1)c1cnn(-c2ccccc2)c1-n1cccc1`, for which the half-maximal activity concentration (AC50) was 1.78 µM (active).
`COc1ccc2c(c1)CCCC21NC(=O)N(CC(N)=O)C1=O` (stereo not drawn): the “activity, negative = inhibition” value is -6.71%.
Turning to `N[C@H](C(=O)O)[C@@H]1[C@@H](C(=O)O)C1(F)F`, the “activity, negative = inhibition” value is -13.7%.
For `C[C@H](N)C(=O)O`, the “activity, negative = inhibition” value was 10.4%.
With `Cc1noc(C)c1-c1cc(NCc2cccs2)ncn1`, the activity, negative = inhibition was 17.3% [at 2.29 µM].
As to `Cc1ccc(=O)n(-c2ccccc2)c1`, the “activity, negative = inhibition” value is -14.5%.
In the case of `O=C(c1cc(C(F)(F)F)cc(C(F)(F)F)c1)N1CCC2(CCCN(c3ncccn3)C2)CC1`, the “activity, negative = inhibition” value is -8.06%.
For the compound `COc1ccc(-n2c(=O)c(-c3cccs3)nc3cnc(N4CCN(C)CC4)nc32)cc1`, the “activity, negative = inhibition” value was 4.17%.
With `Cc1cc(/C=N\NC(=O)c2cccs2)c(C)n1-c1ccc2ncccc2c1`, the concentration at half-maximal activity (AC50) was 3.16 µM (active).
In the case of `COCCN1CN=C(Nc2nc3ccccc3s2)NC1`, the “activity, negative = inhibition” value is -22.2%.
Same read-out and setting: the value for `Cc1noc(C)c1-c1ccc2ncnc(NCc3cccs3)c2c1` was -7.45% [at 2.29 µM].
Regarding `CC(CO)Nc1nc(SCc2ccccc2)nc2sc3c(c12)CCC3` (stereo not drawn), the AC50 was 4.47 µM (active).
With `CC(=O)c1ccc(N2CCC(c3cc(-c4ccc(Cl)cc4Cl)n[nH]3)CC2)c([N+](=O)[O-])c1`, the AC50 is 3.98 µM (active).
As for `Cc1cccc(CNc2cc(-c3cccc(C#N)c3)ncn2)c1`, the activity, negative = inhibition is 3.34% [at 2.29 µM].
In the case of `O=C(Oc1ccccc1)N1CCC[C@@]2(CCN(c3ccncc3)C2)C1`, the AC50 is 10 µM (active).
In the case of `Oc1ccc([C@@H]2CNCCc3c2cc(O)c(O)c3Cl)cc1`, the “activity, negative = inhibition” value is -2.43%.
With `O=C(c1ccc2c(c1)OCCO2)C1CCN(S(=O)(=O)c2ccccc2F)CC1`, the “activity, negative = inhibition” value was -25.3%.
With `CC(/C=N/n1c(-c2cccnc2)n[nH]c1=S)=C\c1ccccc1`, the half-maximal activity concentration (AC50) is 10 µM (active).
On to `CSc1nc(O)c(Cc2ccccc2)c(=O)[nH]1`, for which the “activity, negative = inhibition” value is -25.9%.
Take `COc1ccc(-c2csc(NC(=O)CCn3cnc4ccccc4c3=O)n2)cc1OC`: the AC50 is 1 µM (active).
With `CCCCN(c1ccccc1)c1ncnc2c1cnn2C`, the activity, negative = inhibition is 1.33% [at 11.4 µM].
Still for that read-out and setting: the same measure for `CO[C@@H]1COC(=O)[C@H](C)NC(=O)[C@@H](C)COC(=O)CCC[C@H]1C`: 10.9% [at 11.4 µM].
Take `COc1ccc(C(=O)NC(=S)NCc2ccccc2)cc1`: the AC50 is 15.8 µM (active).
Take `CC(C)(C)C(=O)N1CCC(O)(CS(=O)(=O)Cc2ccc(Cl)cc2)CC1`: the “activity, negative = inhibition” value was -1.37%.
Still for that read-out and setting: the value for `Cc1c(NC(=O)Nc2c(Cl)cccc2Cl)c(=O)n(-c2ccccc2)n1C` was -2.44% [at 11.4 µM]; that for `Cc1ccc(C)c(S(=O)(=O)NC(C)C(=O)Nc2ccc(-c3nc4ccccc4s3)cc2)c1` (stereo not drawn) was 9.42%.
`Cc1ccc(NC(=O)Cn2cnc3c(cnn3C(C)(C)C)c2=O)cc1`: the half-maximal activity concentration (AC50) is 10 µM (active).
Turning to `Fc1ccc(-c2cnc(-c3cccs3)o2)cc1`, the concentration at half-maximal activity (AC50) was 12.6 µM (active).
Consider `O=c1c(-c2ccc(F)cc2)nc2cnc(Nc3ccccc3)nc2n1Cc1cccs1`, for which the “activity, negative = inhibition” value is -6.62%.
On to `C/C(=N/NS(=O)(=O)c1ccc(C)cc1)c1cccc(NC(=O)c2cccc(Cl)c2)c1`, for which the AC50 is 3.98 µM (active).
For `O=C(Nc1ccc(F)cc1)c1cc(S(=O)(=O)N2CCCCC2)cs1`, the half-maximal activity concentration (AC50) is 12.6 µM (active).
Turning to `C[N+](C)(C)c1ccc([C@H](N)C(=O)O)cc1`, the activity, negative = inhibition was -14.1% [at 11.4 µM].
Regarding `C/C=C\C[C@@H](C)[C@@H](O)[C@H]1C(=O)N[C@@H](CC)C(=O)N(C)CC(=O)N(C)[C@@H](CC(C)C)C(=O)N[C@@H](C(C)C)C(=O)N(C)[C@@H](CC(C)C)C(=O)N[C@@H](C)C(=O)N[C@H](C)C(=O)N(C)[C@@H](CC(C)C)C(=O)N(C)[C@@H](CC(C)C)C(=O)N(C)[C@@H](C(C)C)C(=O)N1C`, the “activity, negative = inhibition” value is -1.45%.
